Results on 15 molecules are retold here after PubChem BioAssay AID1508607 (The Scripps Research Institute Molecular Screening Center, 2020).

Among all 2,300 compounds or so, about 20 (0.9%) were called active. The list comes from a sample in which actives are over-represented; it also holds similar structures and randomly drawn compounds. Values without a mark were called inactive.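 Rule for the calls: active = mean percent activation across replicates above the counterscreen hit cutoff of 9.17%; inactive = the rest.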

Chain of Glucose-dependent insulinotropic receptor (Homo sapiens) (Q8TDV5 whole entry, looked up): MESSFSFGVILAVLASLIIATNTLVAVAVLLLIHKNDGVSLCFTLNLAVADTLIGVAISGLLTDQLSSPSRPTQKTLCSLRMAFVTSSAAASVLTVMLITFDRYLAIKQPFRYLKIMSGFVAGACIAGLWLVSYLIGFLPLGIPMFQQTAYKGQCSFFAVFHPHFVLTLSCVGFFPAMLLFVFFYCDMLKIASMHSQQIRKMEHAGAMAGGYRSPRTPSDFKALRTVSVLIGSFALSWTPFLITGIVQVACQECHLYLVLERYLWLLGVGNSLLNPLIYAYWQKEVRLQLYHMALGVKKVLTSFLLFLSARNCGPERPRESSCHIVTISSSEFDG

The experiment has as its target Glucose-dependent insulinotropic receptor (Homo sapiens) (UniProt Q8TDV5). In words: off-target GPR119 activation – cell-based, PathHunter beta-arrestin, luminescence, set 2, counter-screen for GPR151 activator project, confirmation (AID 1508607).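 Note: 0% = median of sample wells and 100% = wells given EA reagent.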 The settings on record: GPR119 PathHunter beta-arrestin cells, 90 min, at 11.2 µM, stronger effect = higher value. Background: A counterscreen serves to expose hits that act by an unwanted route or on another target.
With `C[C@@H]1O[C@@H](O[C@H]2C[C@@H](O)[C@]3(CO)[C@H]4[C@H](O)C[C@]5(C)[C@@H](C6=CC(=O)OC6)CC[C@]5(O)[C@@H]4CC[C@]3(O)C2)[C@H](O)[C@H](O)[C@H]1O`, the activation was 18.4% (active).
Take `O=C(NC(O)C(Cl)(Cl)Cl)c1ccccc1` (stereo not given): the activation was -0.61%.
In the case of `CCn1c(/C=C/C=C2\N(C)c3ccccc3C2(C)C)[n+](Cc2ccccc2)c2ccccc21`, the activation is 15.3% (active).
As for `CCc1ccc(NC(=O)CN2CC(c3ccccc3)CC2=O)cc1` (stereo not given), the activation was 2.2%.
Next, `CC[n+]1c(/C=C/C=C2\N(C)c3ccccc3C2(C)C)n(-c2ccccc2)c2cc(Cl)ccc21`: 4.85%; `COc1ccc(CN2CCNCC2CCO)c(C)c1C` (stereo not given): 0.92%.
For the molecule `COc1ccc2[nH]c(C)c(CCNCc3ccc(OC(F)(F)F)cc3)c2c1`, the activation is 0.78%.
Consider `COc1cccc(C2N(c3ccccn3)C(=O)C3CCCN32)c1` (stereo not given), for which the activation is -1.97%.
For the molecule `C[C@H]1CC[C@@H]2[C@@H](C)[C@H]3[C@H](CC4[C@@H]5CC=C6CC(O[C@@H]7O[C@H](CO)C(O[C@@H]8O[C@@H](C)[C@H](O)[C@@H](O)[C@H]8O)[C@H](O)[C@H]7O[C@@H]7O[C@@H](C)[C@H](O)[C@@H](O)[C@H]7O)CC[C@]6(C)[C@H]5CC[C@@]43C)N2C1` (stereo not given in full), the activation was 28.4% (active).
For the molecule `COCCN1C(=S)NC2c3cccc(OC)c3OC1(C)C2C(=O)OC` (stereo not given), the activation was -2.57%.
Under `CC[n+]1c(/C=C/C=C2\N(C)c3ccccc3C2(C)C)n(-c2ccccc2)c2ccc(C)cc21` stands 2.58%; under `Cc1cccc(C)c1-n1nnnc1C1(NCCc2c(C)[nH]c3ccccc23)CCCCC1`, -3.88%.
For the molecule `O=c1c2ccccc2nc(/C=C/c2ccccc2)n1-c1cccc(C(F)(F)F)c1`, the activation was 1.19%.
Take `CCN1C(=O)c2ccccc2Sc2ccc(C(=O)N3CCC4(CC3)OCCO4)cc21`: the activation was 0.67%.
With `O=C(NCc1ccc(Cl)cc1)C(Cl)(Cl)Cl`, the activation is 1.33%.
